Assay results taken from PubChem BioAssay (NCATS).
Several values for one entry are separate records, joined by “and”; a condition that tells them apart may be missing. Equal entries are not always repeated. Records with an inconclusive call do not appear. Activity calls are given as the source filed them. Unless noted, the call rests on the fitted dose curve; in most records, active means well fitted curve in the direction sought with a large enough effect; inconclusive means small, poorly fitted or top-dose-only effect, or another doubt; inactive means no such curve, though single readings can be large; an effect the other way counts as inactive or inconclusive.

Key:
[1] = qHTS Assay for Identification of Small Molecule Agonists for Hypoxia Response Element Signaling Pathway (AID 914; active means well fitted activation curve with a large enough effect in the signal ratio, with a control signal flat, not every such curve was filed as active; the % refers to the signal ratio; further: % of control where 0% means no effect); settings: ME-180 (cervical carcinoma) HRE-bla reporter, beta-lactamase ratio, CoCl2, 17 h; hits give high values
Method in brief: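 HRE-bla ME-180 cells with beta-lactamase reporter under hypoxia response element, compounds with EC50 CoCl2 for 17 hours at 37 C. CCF4 substrate, 460nm/530nm emission ratio gave %Activity; AC50 from titration series.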

[2] = qHTS Assay for Identification of Small Molecule Agonists for Thrombopoietin (TPO) Signaling Pathway (AID 917); settings: TPO signaling pathway reporter cells, agonist qHTS, stimulated with TPO at its EC50; series mostly up to 38.5 µM; further: on the % scale 0 is the no-effect control and ±100 the full control effect
Method in brief: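 We measured Glycoprotein IIb promoter–luciferase output in IL-3-starved Ba/F3 murine cells expressing the human TPO receptor after 24 hrs at 37 C with compounds and 26 pM TPO.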

[3] = Confirmation and Secondary Assay for Modulators of Hemoglobin Beta Chain Splicing at IVS2 705 locus (AID 930); settings: HeLa EGFP-705 splicing reporter, GFP fluorescence, 48 h; series mostly up to 46.1 µM;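 further: HeLa cells stably expressing the EGFP-705 splicing reporter; GFP fluorescence per well restored by corrected splicing of the IVS2-705 intron in EGFP; % of control where 0% means no effect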
Method in brief: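 HeLa cells stably carrying EGFP interrupted by mutant beta-globin intron 2 (IVS2-705) treated 2 days at 37C with compound; 500 nM antisense PNA as control. Correct splicing read as total peak GFP intensity per well by laser-scanning cytometry.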

[4] = target: Pyruvate kinase (Leishmania mexicana) (UniProt Q27686); test: qHTS Validation Assay for Inhibitors of Leishmania Mexicana Pyruvate Kinase (AID 945); further: potency means the concentration at half of the fitted maximal effect; settings: purified L. mexicana pyruvate kinase, enzyme activity, E451W mutant enzyme; series mostly up to 57.5 µM
Sequence of Pyruvate kinase (Leishmania mexicana) (Q27686 2-499 E452W): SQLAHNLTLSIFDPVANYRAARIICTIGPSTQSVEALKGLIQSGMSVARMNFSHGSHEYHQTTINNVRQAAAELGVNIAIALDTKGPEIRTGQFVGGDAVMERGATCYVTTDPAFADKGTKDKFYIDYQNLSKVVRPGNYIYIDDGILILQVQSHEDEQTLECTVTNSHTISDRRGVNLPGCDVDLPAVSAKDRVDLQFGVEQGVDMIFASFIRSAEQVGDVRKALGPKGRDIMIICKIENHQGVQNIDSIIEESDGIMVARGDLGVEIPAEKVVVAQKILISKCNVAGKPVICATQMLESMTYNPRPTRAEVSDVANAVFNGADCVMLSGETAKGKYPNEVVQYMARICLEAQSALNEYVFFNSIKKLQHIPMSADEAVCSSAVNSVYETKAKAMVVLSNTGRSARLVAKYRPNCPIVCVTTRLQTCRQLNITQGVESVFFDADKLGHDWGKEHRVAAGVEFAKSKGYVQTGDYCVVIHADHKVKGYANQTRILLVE
Method in brief: (§1)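 Eight-point qHTS titrations in triplicate, data normalized to DMSO neutral control. Reaction: 0.2 nM LmPYK E451W mutant, 0.5 mM PEP, 0.1 mM ADP, 7 mM MgCl2, pH 7.2, one hour at room temperature; luminescent ATP detection.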

[5] = target: Pyruvate kinase PKM (Homo sapiens) (UniProt P14618); test: qHTS Assay for Activators of Human Muscle Pyruvate Kinase (AID 954; active means well fitted curve in the direction sought with a large enough effect, not every such curve was filed as active;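 further: 0% = uninhibited enzyme and -100% = no enzyme or full thiadiazolimine inhibition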); settings: purified human muscle pyruvate kinase, luciferase-coupled luminescence, 1 h; series mostly up to 57.5 µM
Sequence of Pyruvate kinase PKM (Homo sapiens) (P14618 whole entry, looked up): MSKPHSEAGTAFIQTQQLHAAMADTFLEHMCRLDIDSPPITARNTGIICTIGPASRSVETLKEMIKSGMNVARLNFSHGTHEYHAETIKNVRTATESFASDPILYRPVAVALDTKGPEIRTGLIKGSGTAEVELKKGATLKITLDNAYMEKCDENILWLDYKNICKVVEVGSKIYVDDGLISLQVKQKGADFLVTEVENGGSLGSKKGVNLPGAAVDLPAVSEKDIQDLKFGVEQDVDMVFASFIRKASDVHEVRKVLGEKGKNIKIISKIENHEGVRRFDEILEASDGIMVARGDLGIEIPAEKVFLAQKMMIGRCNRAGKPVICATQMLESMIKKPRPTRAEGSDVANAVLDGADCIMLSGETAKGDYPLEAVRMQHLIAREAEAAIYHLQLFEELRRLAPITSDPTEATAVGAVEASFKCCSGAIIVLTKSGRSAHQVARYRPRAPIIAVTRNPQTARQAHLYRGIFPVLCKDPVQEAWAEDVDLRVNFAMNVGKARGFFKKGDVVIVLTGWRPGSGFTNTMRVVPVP
Method in brief: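 Purified human PKM2 (0.1 nM) with 0.5 mM PEP (Km) and 0.1 mM ADP in 50 mM imidazole pH 7.2, KCl, MgCl2, 1 h at room temperature; ATP formed read by coupled luciferase luminescence. Normalized to no-enzyme/110 uM thiadiazolimine inhibition; 0.3 nM enzyme column for activation.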

[6] = target: Muscarinic acetylcholine receptor M1 (Rattus norvegicus) (UniProt P08482); test: qHTS Assay for Antagonists of Acetylcholine Muscarinic M1 Receptor: Measurement of IP-One Response (AID 944); settings: CHO-M1 cells, IP-One HTRF, antagonist mode; series mostly up to 46.1 µM; further: nearly all actives have a fitted effect of over 75% in size; further: potency means the concentration at half of the fitted maximal effect
Sequence of Muscarinic acetylcholine receptor M1 (Rattus norvegicus) (P08482 whole entry, looked up): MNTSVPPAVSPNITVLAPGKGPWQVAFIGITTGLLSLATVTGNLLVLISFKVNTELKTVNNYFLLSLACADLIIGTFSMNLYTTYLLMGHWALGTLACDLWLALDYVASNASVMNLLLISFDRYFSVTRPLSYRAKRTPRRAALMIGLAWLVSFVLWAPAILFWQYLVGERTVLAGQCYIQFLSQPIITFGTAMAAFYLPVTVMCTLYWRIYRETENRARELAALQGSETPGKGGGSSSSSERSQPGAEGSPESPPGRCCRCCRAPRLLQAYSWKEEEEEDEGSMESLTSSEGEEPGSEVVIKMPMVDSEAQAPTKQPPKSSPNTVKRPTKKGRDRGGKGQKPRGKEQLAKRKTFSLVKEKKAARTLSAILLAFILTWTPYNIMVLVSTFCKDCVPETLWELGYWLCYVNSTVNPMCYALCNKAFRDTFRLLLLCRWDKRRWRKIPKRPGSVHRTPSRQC
Method in brief: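 CHO cells stably expressing rat M1, pretreated 10 min with compound, then stimulated 30 min with carbachol at EC80 (200 nM) in LiCl-containing buffer pH 7.4; IP1 accumulation read by HTRF competition (665/620 nm).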

[7] = target: Muscarinic acetylcholine receptor M1 (Rattus norvegicus) (UniProt P08482); test: qHTS Assay for Antagonists of Acetylcholine Muscarinic M1 Receptor: Kinetic Measurement of Intracellular Calcium Response (AID 943); settings: M1-expressing cells, kinetic intracellular calcium fluorescence; series mostly up to 35.3 µM; further: nearly all actives have a fitted effect of over 75% in size; further: potency means the concentration at half of the fitted maximal effect
Method in brief: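 CHO cells expressing rat M1 receptor, Fluo-4 loaded, preincubated 10 min with compound, then stimulated with EC80 carbachol (100 nM final). Kinetic calcium fluorescence over 4 min; response taken as peak over basal signal.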

[8] = qHTS Assay for Identification of Small Molecule Antagonists for Thrombopoietin (TPO) Signaling Pathway (AID 918); settings: TPO-dependent cell signaling reporter, antagonist mode; further: potency means the concentration at half of the fitted maximal effect; nearly all actives have a fitted effect of over 60% in size
Method in brief: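 Murine Ba/F3 cells expressing human TPO receptor and a Glycoprotein IIb promoter-luciferase reporter, IL-3-starved overnight, treated with compound plus TPO at EC50 (26 pM final). After 24 h at 37 C, luminescence read to detect inhibitors.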

[9] = target: Pyruvate kinase PKM (Homo sapiens) (UniProt P14618); test: qHTS Assay for Inhibitors of Human Muscle Pyruvate Kinase (AID 958); settings: purified human PKM enzyme activity
Method in brief: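 Enzyme was run at intermediate activity so both inhibitors and activators could be detected. ATP formed from ADP and PEP by 0.1 nM human PKM2 during a 1 h room-temperature incubation was quantified by coupled luciferase luminescence.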

[10] = target: Pyruvate kinase (Leishmania mexicana) (UniProt Q27686); test: qHTS Validation Assay for Activators of Leishmania Mexicana Pyruvate Kinase (AID 959); settings: purified L. mexicana pyruvate kinase, enzyme activity; series mostly up to 57.5 µM
Method in brief: as §1

[11] = Cell Viability - LYMP1-003 - Assay at 40 hr (AID 964); settings: LYMP1-003 lymphoblastoid viability; series mostly up to 92.2 µM; further: potency means the concentration at half of the fitted maximal effect; nearly all actives have a fitted effect of over 60% in size
Method in brief: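 LYMP1-003 human lymphoblastoid cells, 2500/well, preincubated 5 h at 37 C, then treated with compound for 40 h at 37 C. Intracellular ATP read by CellTiter-Glo luminescence after 30 min at room temperature; AC50 from Hill-equation fits.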

CC(=O)Nc1nnc(S(N)(=O)=O)s1
inactive: activation [1] 10.9% and -10.2% and -6.49% | outcome [2] | outcome [3] | Potency [4] | outcome [5]

CC(=O)OCC1=C(C(=O)O)N2C(=O)[C@@H](NC(=O)Cc3cccs3)[C@H]2SC1
inactive: activation [1] -3.15%

FC(F)(F)c1ccccc1-n1ccnc1
inactive: outcome [2] | outcome [3] | Potency [6] | outcome [5]

C[C@]12C=CC(=O)C=C1CC[C@H]1[C@@H]3C[C@@H](O)[C@](O)(C(=O)CO)[C@@]3(C)C[C@H](O)[C@@]12F
inactive: outcome [2] | Potency [4] | outcome [5]

Cc1scc2c1N(C(=O)CN1CCN(C)CC1)c1ccccc1NC2=O
inactive: outcome [2] | outcome [3] | Potency [4] | outcome [5]
active: Potency [7] 0.0316 µM | Potency [6] 0.0282 µM

CCN(CC)CC(=O)Nc1c(C)cccc1C
inactive: outcome [2] | outcome [3] | outcome [5]

CCN(CC)CCNC(=O)c1cc(S(C)(=O)=O)ccc1OC
inactive: outcome [2] | outcome [3] | Potency [4] | outcome [5]

O=C1NCN(c2ccccc2)C12CCN(CCCC(c1ccc(F)cc1)c1ccc(F)cc1)CC2
inactive: Potency [4] | outcome [5]
active: Potency [8] 12.6 µM

C[n+]1cc2c3c(ccc2c2ccc4cc5c(cc4c21)OCO5)OCO3
active: Potency [8] 1 µM | Potency [6] 12.6 µM | Potency [4] 10 µM | Potency [9] 10 µM
inactive: outcome [3] | outcome [5] | outcome [10]

CN(C)CCCN1c2ccccc2Sc2ccc(C(F)(F)F)cc21
inactive: activation [1] 12.9% | outcome [3] | Potency [4] | outcome [5]
active: Potency [7] 0.158 µM | Potency [6] 1 µM

O=C(O)CCCCCCCC(=O)O
inactive: outcome [2] | outcome [3] | Potency [7] | Potency [6] | Potency [4] | outcome [5]

Brc1c(NC2=NCCN2)ccc2nccnc12
inactive: outcome [2] | outcome [5]

Nc1ncn([C@@H]2O[C@H](CO)[C@@H](O)[C@H]2O)c(=O)n1
inactive: outcome [3] | Potency [6] | Potency [4] | outcome [5]
active: Potency [8] 3.16 µM | Potency [11] 12.6 µM

O=C1CC2(CCCC2)CC(=O)N1CCCCN1CCN(c2ncccn2)CC1
inactive: outcome [2] | outcome [5]

CCc1cccc(N(C)C(N)=Nc2cccc3ccccc23)c1
inactive: activation [1] -13% | outcome [5]
